In the library only some 12% were active in any assay of this set; here they are far more common.
Cl transport mod = modulators of human KCC2 chloride dependent transport; KCC2 cells, thallium flux FluoZin-2 fluorescence; B-score of Tl+ flux slope (higher = more flux/activation; lower = inhibition) at 10 µM; actives 2.2% (n = 190,000); AID 1456;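 active means thallium flux slope and its plate-corrected score both differing from the plate sample mean at a set confidence after two filtering rounds, in either direction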;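 further: slope of fluorescence scaled to starting intensity during 10 to 20 s after thallium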
Target sequence (Q9H2X9 whole entry, looked up): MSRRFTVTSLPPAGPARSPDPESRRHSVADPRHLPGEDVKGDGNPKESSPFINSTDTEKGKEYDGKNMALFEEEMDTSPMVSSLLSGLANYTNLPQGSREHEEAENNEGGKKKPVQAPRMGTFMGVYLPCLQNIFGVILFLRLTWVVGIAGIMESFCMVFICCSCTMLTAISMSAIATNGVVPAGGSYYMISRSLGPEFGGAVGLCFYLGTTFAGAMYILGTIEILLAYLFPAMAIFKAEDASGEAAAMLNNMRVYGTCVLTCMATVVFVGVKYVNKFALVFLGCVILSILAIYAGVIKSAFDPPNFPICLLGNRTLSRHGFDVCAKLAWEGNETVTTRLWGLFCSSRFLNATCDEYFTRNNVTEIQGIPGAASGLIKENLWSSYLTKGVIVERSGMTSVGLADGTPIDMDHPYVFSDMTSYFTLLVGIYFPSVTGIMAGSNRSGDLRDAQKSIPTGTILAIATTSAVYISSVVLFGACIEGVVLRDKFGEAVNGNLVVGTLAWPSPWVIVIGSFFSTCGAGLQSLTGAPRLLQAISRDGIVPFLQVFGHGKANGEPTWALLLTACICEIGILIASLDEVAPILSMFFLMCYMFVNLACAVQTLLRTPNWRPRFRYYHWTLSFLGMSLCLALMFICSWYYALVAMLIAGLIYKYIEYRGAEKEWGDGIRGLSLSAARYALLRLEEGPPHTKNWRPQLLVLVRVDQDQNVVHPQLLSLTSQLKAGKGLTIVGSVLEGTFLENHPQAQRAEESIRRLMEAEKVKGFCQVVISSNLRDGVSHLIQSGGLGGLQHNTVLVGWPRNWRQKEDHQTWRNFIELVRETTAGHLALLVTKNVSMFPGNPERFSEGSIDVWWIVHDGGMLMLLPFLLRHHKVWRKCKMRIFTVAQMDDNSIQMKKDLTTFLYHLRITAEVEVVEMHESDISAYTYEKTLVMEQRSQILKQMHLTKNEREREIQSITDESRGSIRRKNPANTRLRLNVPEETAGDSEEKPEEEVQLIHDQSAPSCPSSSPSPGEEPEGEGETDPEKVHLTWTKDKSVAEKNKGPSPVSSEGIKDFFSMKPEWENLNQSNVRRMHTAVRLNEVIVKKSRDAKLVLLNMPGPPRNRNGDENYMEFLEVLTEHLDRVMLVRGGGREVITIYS
ROMK primary = modulates human ROMK potassium channel activity | P48048 | Tet-inducible ROMK, thallium flux fluorescence; actives lie on both sides | B-score at 10 µM | actives 2% (n = 130,000) | AID 1918;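 active means signal ratio slope over the read window, or its plate-corrected B-score, at least 3 SD from the plate mean, either direction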;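 further: B-score of the F/F0 ratio slope over 7 to 12 s after thallium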
Calpain2 inh = blocks pig calpain II enzyme activity; purified calpain II, fluorogenic peptide substrate, 30 min; inhibition, % at 16 µM; actives 0.37% (n = 220,000); AID 1236;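 active means inhibition above about 50%, limit read from the data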
WT yeast gro inh = growth inhibition of WT yeast, mitochondrial fusion screen; inhibition, % at 10 µM; actives 2.1% (n = 190,000); AID 1362; mitochondrial fusion phenotypic screen, WT strain; in the data active means inhibition above about 58%; tested in S. cerevisiae
L major viab = reduces viability of Leishmania major promastigotes; inhibition, % at 10 µM; resazurin fluorescence viability; actives 9% (n = 200,000); AID 1063; in the data active means inhibition above about 50%;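 further: promastigotes grown with compound for 44 hours at 28 °C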
KCC2 secondary = KCC2 (human) modulation, secondary assay. HEK293-KCC2, thallium flux, FluoZin2 fluorescence; active compounds read high. AID 1713. normalised thallium flux (F/F0 slope) at 10 µM. actives 15% (n = 3,700). shares compounds with Cl transport mod;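 active means thallium flux slope above the same plate's solvent-only control mean plus 3 SD; inconclusive means the two replicate wells disagree; inactive means no significant difference from solvent-only control wells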
KCC2 bumet counter = thallium flux despite bumetanide block in KCC2 cells, secondary assay 3 | shares compounds with Cl transport mod | HEK293-KCC2 + bumetanide/ouabain, thallium flux FluoZin2; active compounds read high | actives 49% (n = 3,700) | normalized thallium flux at 10 µM;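 active means thallium entry rate above the same plate's blocked-transporter control wells by more than 3 SD; inconclusive means the two repeat wells disagree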;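 further: raw slope of fluorescence over initial fluorescence between 10 and 20 s after thallium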
KCC2 sec2 = KCC2 (human) modulation, second secondary assay | shares compounds with Cl transport mod | HEK293-KCC2, thallium flux FluoZin2 fluorescence; actives lie on both sides; F/F0 rise rate, 10–20 s post-thallium | normalized thallium flux at 10 µM | actives 23% (n = 3,700);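 active means thallium flux slope more than 3 SD above or below the plate's solvent-only control mean, mostly below; inconclusive means the two repeat wells disagreed; inactive means no significant shift from solvent-only controls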;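 further: raw slope with 0.1% DMSO as baseline and bumetanide as block control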
HEK counter1 = acts in parental HEK cells, KCC2 counter-screen | HEK293 parental cells, thallium flux FluoZin2, ouabain; baseline-ratio fluorescence slope, 10–20 s after thallium | AID 1716 | actives 46% (n = 3,700) | shares compounds with Cl transport mod | thallium flux rate (normalised fluorescence) at 10 µM;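 active means thallium flux rate significantly above the same plate's solvent-only control wells, beyond their mean plus 3 SD; inconclusive means the two replicate wells gave conflicting results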
KCC2 retest ouab = modulates human KCC2 on retest with ouabain | shares compounds with Cl transport mod | HEK293-KCC2, thallium flux FluoZin2 fluorescence; bidirectional: low = inhibitor, high = activator | raw Tl+ flux slope (below DMSO = inhibition, above = activation) at 10 µM | actives 48% (n = 3,700) | AID 1717;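 active means thallium flux slope beyond 3 SD from same-plate DMSO control mean in most replicates, usually higher, sometimes lower; inconclusive means repeat tests gave conflicting results; inactive means no significant difference from controls in most replicates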;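 further: slope of initial-normalized fluorescence between seconds 10 and 20 after thallium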
HEK counter2 = counter-screen for KCC2 modulators: effect in parental HEK293 cells; shares compounds with Cl transport mod; actives 33% (n = 3,700); thallium flux FluoZin-2 fluorescence slope; thallium flux slope at 10 µM;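 active means thallium flux slope above the same plate's solvent-control mean plus 3 SD in both duplicate wells; inconclusive means duplicate wells that disagreed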;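 further: run without ouabain in cells lacking the KCC2 cotransporter; slope of fluorescence scaled to its starting value between 10 and 20 s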
Numbers without * were called inactive; i = inactive; ? = inconclusive; · = no result shown.

SMILES	Cl transport mod	ROMK primary	Calpain2 inh	WT yeast gro inh	L major viab	KCC2 secondary	KCC2 bumet counter	KCC2 sec2	HEK counter1	KCC2 retest ouab	HEK counter2
CC(CC(=O)Nc1ccc(C(N)=O)cc1)c1ccccc1 (centres undefined)	0.069	·	-6	4	26	·	·	·	·	·	·
O=C(NC(=S)Nc1ccc2c(c1)OCO2)c1ccc(Cl)cc1	8.2*	0.31	-9	3	-8	0.0093	0.012*	0.039	?	0.026*	0.012
O=S(=O)(CC(O)CS(=O)(=O)c1ccc(Cl)cc1)c1ccccc1 (centres undefined)	0.31	-0.049	-16	·	·	·	·	·	·	·	·
CCOC(=O)c1c(C)[nH]c(C(=O)COC(=O)C2(C)CC2(Cl)Cl)c1C (centres undefined)	·	-0.2	2	-1	13	0.0072	0.0042	0.028	0.0073	0.017	0.01
COc1ccc(-n2c(O)c(Cc3ccccc3)c(=O)n3nc(-c4ccccc4)c(=O)cc23)cc1	0.069	0.26	-80	-12	-9	·	·	·	·	·	·
Cc1ccc(-n2nc3c(c2NC(=O)c2ccccc2Br)CS(=O)C3)cc1 (centres undefined)	·	·	-8	13	-4	·	·	·	·	·	·
Cc1cccc(N(CC(=O)NC(C)(C)C)C(=O)CNC(=O)c2cccs2)c1C	0.46	0.04	-12	·	·	·	·	·	·	·	·
COc1ccc(SC[C@H](CC(C)C)N2CCN(CCc3ccccc3)CCC2=O)cc1	-4.6*	·	14	·	·	0.0061	0.0036	?	0.0058*	0.013*	0.0087
Cc1[nH]c2ccccc2c1/C=C/c1nc2ccccc2c(=O)n1CCO	-4.2*	-0.76	-33	-2	28	0.0061	0.0024*	0.03	0.0072	?	0.0098
CC1CCN(S(=O)(=O)c2ccc3c(c2)N(CC(=O)NCc2cccnc2)C(=O)CS3)CC1	-1.1	0.022	1	-2	-3	·	·	·	·	·	·
CCN(CC)c1ccc(NC(=S)NC(=O)c2cccs2)cc1	21*	0.29	35	47	7	0.016*	0.079*	0.038	0.084*	0.051*	0.02*
CS(=O)(=O)Nc1ccc(C(=O)N2CCN(c3ccccc3)CC2)cc1	0.22	·	2	3	-3	0.0077	0.0043	0.027	0.0078	0.018	0.0098
CCN1CCC[C@H]1CNC(=O)c1c(O)c(Cl)cc(Cl)c1OC	-0.19	·	6	-3	·	·	·	·	·	·	·
CCn1c(SCC(=O)Nc2nccs2)nnc1-c1ccc(C)cc1	-1.3	·	-15	-17	0	·	·	·	·	·	·
O=C(c1nn2c(C(F)(F)F)cc(-c3ccco3)nc2c1Br)N1CCCc2ccccc21	·	-0.56	-86	-9	9	?	0.0047	0.025*	0.0075	?	0.011
CC1CCCCN1CCCNC(=O)C1CCN(c2nc3ccccc3o2)CC1 (centres undefined)	1.4	·	10	10	-1	·	·	·	·	·	·
COc1cc(/C=C2\COC/C(=C\c3cc(OC)c(OC)c(OC)c3)C2=O)cc(OC)c1OC	0.59	·	-4	·	·	·	·	·	·	·	·
CCCc1cc(C(=O)Nc2sc3c(c2C#N)CCC3)no1	6.2*	·	-6	29	-10	0.0078	0.024*	0.029	0.018*	?	0.016*
O=c1c2ccccc2[nH]c(=S)n1Cc1cccnc1	1.7	-0.83	-17	3	-7	·	·	·	·	·	·
CCCc1nnc(NC(=O)Cn2cnc3ccccc3c2=O)s1	1.3	·	-5	-3	-4	·	·	·	·	·	·
CCOC(=O)c1[nH]c(C)c(C(=O)NCc2cccnc2)c1C	·	·	-1	-6	-6	·	·	·	·	·	·
Cc1onc(-c2ccccc2)c1C(=O)NC(=S)NNC(=O)c1ccco1	6.6*	·	-19	·	·	0.018	0.014*	0.03	0.014*	0.021	0.015*
CCN1C(=O)c2ccccc2S(=O)c2ccc(C(=O)N3CCOCC3)cc21 (centres undefined)	-0.4	·	0	·	·	·	·	·	·	·	·
Cc1ccc(-n2nnnc2SCC(=O)NC2CCCc3ccccc32)cc1 (centres undefined)	-4.6*	-1.8	16	23	0	0.0068	0.0033*	0.026*	?	0.014*	0.0095
CCN(CC)c1ccc(NC(=S)NC(=O)c2ccco2)cc1	69*	1.5	-7	45	-3	0.043*	0.17*	?	?	0.12*	?
SMILES	Cl transport mod	ROMK primary	Calpain2 inh	WT yeast gro inh	L major viab	KCC2 secondary	KCC2 bumet counter	KCC2 sec2	HEK counter1	KCC2 retest ouab	HEK counter2
Cc1ccc(-n2nc(C(=O)O)cc2-c2ccc(Cl)cc2)cc1	-3.7*	0.16	14	6	-4	0.0093	0.0066	0.036	0.0039	0.017*	0.011
O=C(/C=C/c1ccc(F)cc1)NC(=S)N1CCN(c2ccccn2)CC1	21*	·	-6	·	·	0.0076	0.019*	0.031	0.013*	?	0.013*
CCc1ccc(OCCNC(=O)c2cc(SC)ccc2Cl)cc1	-6.3*	0.067	22	17	-6	0.0067	0.0053	0.025*	0.0071	?	0.011
Cc1c(N2C(=O)/C(=C\c3ccccc3O)SC2=S)c(=O)n(-c2ccccc2)n1C	52*	·	17	·	·	0.027*	0.062*	0.068*	0.068*	0.063*	0.064*
COC(=O)c1ccc(C(C(=O)NCc2ccccc2)N(Cc2cccs2)C(=O)c2cnccn2)cc1 (centres undefined)	·	·	-58	9	3	0.0093	0.0059	0.033	0.0085	0.02	0.011
COc1cccc(NC(=O)c2ccc(NCCCN3CCC(C)CC3)c([N+](=O)[O-])c2)c1	-0.16	-0.38	-2	6	21	·	·	·	·	·	·
CNC(=O)c1c2c(nc3ccc(Br)cc13)CCCC2	-0.54	-0.52	8	37	8	·	·	·	·	·	·
N#C/C(=C\c1ccccc1C(F)(F)F)C(=O)Nc1ccccc1	0.56	·	-26	17	2	·	·	·	·	·	·
CSc1nnc(-c2cnccn2)n1CCCN1CCCC1=O	8.2*	0.7	-6	5	-4	0.0073	0.0043	0.032	0.0074	0.02	0.01
O=C(O)c1ccc(N2CC3CC(C2)c2cccc(=O)n2C3)c(NC(=S)Nc2ccc(Cl)cc2Cl)c1 (centres undefined)	15*	0.089	-31	-3	2	0.011	0.015*	0.035	?	?	0.013
CC(=O)Nc1nc2ccc(NC(=O)c3ccco3)cc2s1	0.1	0.042	21	-31	-1	·	·	·	·	·	·
O=C(O)c1ccc(NC(=S)NC(=O)c2cccc(COc3ccccc3)c2)cc1	-3.7*	1.3	20	91*	-8	0.0083	?	0.034	0.004	?	0.011
O=C(O)c1ccc(C[n+]2c(-c3ccccc3)csc2Nc2ccccc2)cc1	-3.6*	-0.27	-2	12	-6	0.0088	?	0.031	0.0073	0.016*	0.01
Cn1c(C(=O)OC(C(=O)NC2CCCC2)c2cccnc2)cc2sccc21 (centres undefined)	-2.7*	·	17	15	98*	0.0083	0.0063	0.028	0.0075	0.045*	0.011*
